Screens: PubChem, Broad Institute
aSyn UTR act = Activators via SNCA 5'UTR binding, MLPCN; alpha-synuclein 5'UTR reporter, activators screen; activity score, % (tested at 7.5 µM), hits read low; 300,000 tested, 7.1% active; AID 1814, 2009; in the data active = activity score below about -60%
Starred values were filed as active, the others as inactive. Not all results are given here.

SMILES	aSyn UTR act
Cc1ccc(COc2ccc(Br)cc2/C=N/O)cc1	-155.8*
CCCc1nnc(NC(=S)Nc2ccccc2)s1	-126.6*
Cc1nccc(-c2cc(-c3ccc(Cl)cc3Cl)no2)n1	-135.1*
COc1ccc2nc3cccc(OC)c3nc2c1	-104.6*
N/C(=N\OC(=O)c1ccccc1Br)c1cccc([N+](=O)[O-])c1	-77.0*
CCOC(=O)c1ccc(NC(=S)Nc2ccccn2)cc1	-136.8*
COc1ccc(-c2cc(C(=O)N3CCN(c4ccccc4)CC3)no2)cc1	-156.1*
COCCNc1c(-c2ccc(OC)cc2)nc2ccc(Cl)cn12	-116.6*
Cc1cc2ncn(/N=C/c3ccc([N+](=O)[O-])o3)c2cc1C	-121.7*
Cc1nnc(SCc2ccc(F)cc2)s1	-69.0*
CCOC(=O)c1cccc(NC(=O)c2cncc(Br)c2)c1	-81.5*
CC(=O)c1c(C)[nH]c(C(=O)Nc2ccccc2Cl)c1C	-62.6*
O=S1(=O)N=C(Nc2ccc(N3CCOCC3)c(Cl)c2)c2ccccc21	-192.7*
COc1cc(/C=C2\C(=O)N(CCC#N)N=C2C)ccc1OCC(=O)Nc1ccccc1	-163.7*
CC(C)(C)c1ccc(NC(=O)CSc2nnc(-c3n[nH]c4ccccc34)o2)cc1	-128.7*
COc1ccc(NC(=O)NC(=O)c2ccccc2)cc1	-221.1*
CCC1CCCCN1CCCNC(=O)c1ccc2nc(N3CCC(C)CC3)sc2c1 (stereo unspecified)	-291.8*
O=C(NCc1ccncc1)C(=O)Nc1nc2ccccc2s1	-71.6*
N/C(=N\OC(=O)Nc1ccc(Cl)cc1)c1ncc(C(F)(F)F)cc1Cl	-72.9*
Cc1cccc(NC(=O)Nc2ccccc2)n1	-76.5*
O=c1oc2ccccc2cc1-c1csc(NN=C2CCCCC2)n1	-121.5*
CN(c1nc(-c2ccc(Br)cc2)cs1)C1CCS(=O)(=O)C1 (stereo unspecified)	-111.9*
CC(=O)Nc1cccc(NC(=O)c2ccc3[nH]c(C)c(C)c3c2)c1	-107.2*
COc1cccc(C(=O)Oc2c(Br)cc(Br)cc2/C=N/NC(=O)c2cc(C)[nH]n2)c1	64.3
O=C(COc1ccc(Cl)cc1[N+](=O)[O-])NC1CCCCC1	-119.3*
SMILES	aSyn UTR act
CCO[C@@H]1OC(C(=O)NCc2nc3ccccc3[nH]2)=C[C@H](C2CC2)[C@H]1CCCO	-119.3*
O=C(Nc1ccc(Cl)cc1)c1ccc(OCC2CCCO2)cc1 (stereo unspecified)	-201.9*
COc1ccc(-n2nc([N+](=O)[O-])c(=NCc3ccc4c(c3)OCO4)n2O)cc1	-108.6*
COc1ccc(NC(=O)COc2ccc(/C=N/O)cc2OC)cc1	-66.8*
FC(F)(F)c1cnc2c(-c3ccccc3)n[nH]c2c1	-129.5*
O=C(NCCc1ccccc1)Nc1ccc2c(c1)OCO2	-79.7*
CCCOC(=O)c1ccc(NC(=O)c2ccoc2C)cc1	-154.2*
Fc1ccc(CSc2nc3ncccc3[nH]2)cc1	-104.7*
Cc1onc(NC(=O)c2ccc(Cl)cc2Cl)c1Br	-145.0*
Cc1ccc(-c2cc(N)nc(-c3ccccc3)c2)cc1	-86.9*
O=C(N/N=C/c1ccc[nH]1)c1ccc(COc2cccc3cccnc23)cc1	104.0
COc1cccc(NC(=O)N2CCCCCC2)c1	-88.1*
C#CC(C)(C)NC(=O)c1ccc(-c2ccccc2F)cc1	-89.1*
CCOc1ncccc1C(=O)Nc1nc(SC)ns1	-107.5*
COc1ccc(NC(=O)n2ncc3c(C)cccc32)cc1OC	-164.7*
O=C(NNC(=S)Nc1ccccc1)c1ccc2ncccc2c1	-97.2*
Cc1cc(C)n(C(N)=NC(=O)c2ccc([N+](=O)[O-])cc2)n1	-153.7*
C=CCn1c(C)cc(C(=O)COC(=O)[C@@H](NC(=O)c2ccccc2Cl)C(C)C)c1C	-69.7*
COCCNC(=S)N/N=C(\C)c1cc2ccccc2o1	-117.4*
c1ccc2c(c1)[nH]c1c3ccccc3sc21	-138.2*
COc1ccccc1/C=C1\SC(N2CCC(C)CC2)=NC1=O	-94.1*
Cc1cc(C)c(S(=O)(=O)Nc2ccc3c4c(cccc24)CC3)c(C)c1	106.0
COC(=O)c1ccc(N=NNc2ccccc2)cc1	-226.2*
c1ccc(Cn2c(-c3ccco3)nc3nc4ccccc4nc32)cc1	-215.4*
O=S(=O)(Cc1noc(-c2ccccc2Cl)n1)c1ccccn1	-70.4*
SMILES	aSyn UTR act
O/N=C/c1cn(-c2ccccc2)nc1-c1ccc2c(c1)OCCO2	-72.3*
CCc1ccc2nc(N(CCN(C)C)C(=O)c3ccc4ncsc4c3)sc2c1	-113.7*
COc1ccc(-n2cc(-c3ccccc3)[nH]c2=S)cc1	-90.9*
CC(=O)Nc1ccc2oc(-c3cc(F)c(F)cc3Cl)nc2c1	61.0
Cc1ccc(NC(=O)c2ccc(OC(=O)COc3ccc(Cl)c(C)c3)cc2)cc1	-115.3*
Cc1ccc2c(Cl)c(C(=O)Nc3cccnc3)sc2c1	-72.8*
